Measurements from PubChem BioAssay AID1220 (Sanford-Burnham Center for Chemical Genomics, 2008).
Among all 190,000 compounds or so, about 1,300 (0.68%) were called active. The list comes from a sample in which actives are over-represented; it also holds similar structures and randomly drawn compounds. Values without a mark were called inactive. No stated cut-off is given here; in the data, active means inhibition above about 50%; inactive means the rest.

target: Mannose-6-phosphate isomerase (Homo sapiens) (UniProt P34949); assay: human PMI inhibitors, high substrate, primary screen, biochemical, fluorescence intensity, high mannose 6-phosphate (AID 1220); details: recombinant PMI enzyme, coupled fluorescence intensity; at 20 µM; hits give high values
Sequence (P34949 whole entry, looked up): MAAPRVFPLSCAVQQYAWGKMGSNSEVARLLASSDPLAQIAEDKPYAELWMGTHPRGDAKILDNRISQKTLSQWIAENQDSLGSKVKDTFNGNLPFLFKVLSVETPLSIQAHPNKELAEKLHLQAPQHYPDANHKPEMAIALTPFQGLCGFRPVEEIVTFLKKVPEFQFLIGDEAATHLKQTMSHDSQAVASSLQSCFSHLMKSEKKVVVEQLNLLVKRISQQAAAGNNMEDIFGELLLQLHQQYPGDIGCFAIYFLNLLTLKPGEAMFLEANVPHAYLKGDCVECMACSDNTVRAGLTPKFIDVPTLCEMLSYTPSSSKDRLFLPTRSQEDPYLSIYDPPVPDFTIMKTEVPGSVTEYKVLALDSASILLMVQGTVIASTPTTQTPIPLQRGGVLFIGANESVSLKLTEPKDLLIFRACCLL

SMILES	inhibition
CCOc1ccc(NC(=S)Nc2cc(OC)c(Cl)cc2OC)cc1	24.8%
COc1ccccc1NC(=O)c1ccccc1S(=O)(=O)c1ccccc1[N+](=O)[O-]	12.3%
CCc1ccc(S(=O)(=O)/N=C2\C=CC(=O)c3ccccc32)cc1	50.7% (active)
COC(=O)C1=C(C)OC(N)=C(C#N)C1c1ccco1 (stereo not drawn)	2.9%
CCOC(=O)Cn1c(=O)oc2cc(S(=O)(=O)Nc3ccc(N(CC)CC)cc3C)ccc21	51.2% (active)
CCOc1ccc(/C=C2\SC(N3CCc4ccccc4C3)=NC2=O)cc1	3.5%
COC(=O)c1nc2cc3c(cc2c(C)c1C(=O)OC)OCO3	-5.6%
O=C(NC1=C(Nc2ccc(F)cc2)C(=O)c2ccccc2C1=O)c1ccc(Cl)cc1	55.3% (active)
CC(C)Cn1c(N)c(C(=O)NCCN2CCOCC2)c2nc3ccccc3nc21	20.7%
CCCCN(C)C1=CC2=CC(=C(C#N)C#N)CCC2CC1 (stereo not drawn)	51.1% (active)
O=Cc1cc2ccccc2nc1SCCCF	4.2%
CCC(=O)Nc1c(C#N)c2nc3ccccc3nc2n1-c1ccccc1C	24.5%
Cc1ccc(NC(=O)c2cc3c(s2)CCC3)cc1S(=O)(=O)N1CCOCC1	8.8%
COc1ccc(CCn2nnnc2C(CC(C)C)N2CCN(c3ncccn3)CC2)cc1OC (stereo not drawn)	7.5%
O=C(CN1C(=O)COc2ccccc21)N1CCc2ccccc21	1.2%
O=C1CC(N2CCN(Cc3ccc4c(c3)OCO4)CC2)C(=O)N1CCc1ccccc1 (stereo not drawn)	4.8%
CCCCC(=O)Nc1ccc(NC(=O)c2cc(OC)c(OC)c(OC)c2)cn1	3.2%
CCCC(CCC(=O)Nc1cc([N+](=O)[O-])ccc1O)C(=O)O (stereo not drawn)	11%
COc1ccc2c(c1)CC/C(=C\C=C\c1ccccc1OC)C2=O	53.3% (active)
Cc1ccc(O)c(C=Nc2cc(C)ccc2O)c1	23.3%
O=C(CSc1nnc(-c2cccs2)n1-c1ccccc1)NCC1CCCO1 (stereo not drawn)	5.8%
Oc1ccccc1N=Cc1sc2ccccc2c1Cl	56.6% (active)
c1cc2c3c(cccc3c1)C(N1CCCCCC1)=N2	12.7%
C=CCn1c(COc2ccccc2F)nnc1SCCN1C(=O)c2ccccc2C1=O	10.7%
CCSC1=C(C#N)C(c2ccc3c(c2)OCO3)C2=C(CCCC2=O)N1 (stereo not drawn)	7.2%

SMILES	inhibition
CN(c1ncc(C(F)(F)F)cc1Cl)N1C(=O)c2cccc([N+](=O)[O-])c2C1=O	6.1%
COC(=O)c1cn(CC(=O)NC2CCCCCC2)c2ccccc12	4.4%
Fc1ccccc1-c1nc2ccccc2[nH]1	-1.9%
COc1ccc(CC(=O)N2CCN(c3ccccn3)CC2)cc1	8.3%
O=C(N/N=C\c1cccc([N+](=O)[O-])c1O)C1COc2ccccc2O1 (stereo not drawn)	-15.4%
Cc1nc(N2CCCC2)c2ccsc2n1	-2.9%
Cc1ccc(-c2csc(NC(=O)COc3ccc(N(C)S(=O)(=O)c4ccc(C)cc4)cc3)n2)cc1	8.1%
COc1ccccc1-n1c(=O)c(C#N)c(-c2ccc([N+](=O)[O-])cc2)c2cc(C(=O)c3cc(F)ccc3O)cnc21	14.2%
CCN(CC)c1ccc(/C=N/N2C(=O)c3ccccc3C2=O)c(O)c1	-18.7%
COCCNC(=O)NC(=O)CN1CCCc2ccccc21	6.7%
Cc1ccccc1Nc1ncccc1C(=O)N1CCOCC1	-9.3%
CCOC(=O)c1ccc(NC(=O)CSc2nnc(CNc3ccc(OC)cc3)n2C)cc1	53.5% (active)
CCCn1nc(C(=O)NCc2ccccn2)c2ccccc2c1=O	-1.4%
O=C(O)CCc1ccc(-c2cccs2)n1CCc1ccccc1	3.8%
C/C(=N/NC(=O)c1ccccc1)C(=O)O	33.7%
Cc1c(CN2CCCCC2)c(O)n(CCCO)c(=O)c1C#N	52.1% (active)
Cc1ccc2cccc(NC3OC(=O)c4ccccc43)c2n1 (stereo not drawn)	59.9% (active)
CCNc1nc(Cl)nc(NCCOc2ccc(C)cc2)n1	0.4%
O=C(C1CCCCC1)N1CCN(S(=O)(=O)c2ccc(Br)cc2)CC1	1.8%
CCN(CC)c1ccc(/C=N/NC(=S)NCc2ccccc2)c(O)c1	1.2%
Cc1cnc(NC(=O)CC2CCCC2)s1	-13.1%
CN1CCN(/C=C2\SC(=S)NC2=O)CC1	-4.7%
CN1CCN(C(c2cccnc2)c2ccc3cccnc3c2O)CC1 (stereo not drawn)	39.6%
CC(=C1C2C=CC1C1C(=O)NC(=O)C21)c1ccccc1 (stereo not drawn)	3.8%
CCN(CC)Cc1cc(C(C)=O)ccc1O	-8.6%

SMILES	inhibition
C/C(=N\NC(=O)CNc1cccc(C)c1)c1ccc(Br)s1	14.6%
O=C1C(c2ccc(F)cc2)N(Cc2ccc3c(c2)OCO3)C(=O)CN1C1CCCC1 (stereo not drawn)	7.2%
CCc1ccc(S(=O)(=O)Nc2cc(SCC(=O)O)c(O)c3ccccc23)cc1	7.4%
CCCn1c(=N)c(C(=O)NCC2CCCO2)cc2c(=O)n3cccc(C)c3nc21 (stereo not drawn)	13.9%
COc1ccc(NC(=O)/C=C/c2ccc3c(c2)OCO3)cc1	8.9%
COc1ccccc1NC1=C(N2CCCCC2)C(=O)c2ccccc2C1=O	2.6%
O=C(CC1Nc2ccccc2NC1=O)NCCCN1CCCCCC1 (stereo not drawn)	0.7%
Cc1ccc(C2NC(=O)NC(O)(C(F)(F)F)C2C(=O)c2ccccc2)o1 (stereo not drawn)	-19.5%
C[C@@H]1NC(=O)[C@H](CCCN=C(N)N)NC(=O)c2cc([N+](=O)[O-])cc(I)c2OCC[C@@H](C(N)=O)NC1=O	-20.7%
Cn1c(CN2CCCCC2)nc2cc(NC(=O)c3ccc(F)cc3)ccc21	10.4%
CC1CCN(S(=O)(=O)c2ccc3c(c2)oc(=O)n3CC(=O)N2CCc3ccccc3C2)CC1	-7.5%
CCc1cc(C(=O)N2CCCC(CCC(=O)NCc3cccc(OC)c3)C2)no1 (stereo not drawn)	-5.8%
CCCC1(C)NC(=O)c2ccccc2O1 (stereo not drawn)	7.5%
CCN1C(=O)/C(=C/C=C2\C=CN(CC)c3ccccc32)SC1=S	64.1% (active)
CN(C)c1ccc(/C=C/C=N/Nc2nc(N3CCOCC3)nc(N3CCOCC3)n2)cc1	8.9%
CCOC(=O)c1c(-c2cccc([N+](=O)[O-])c2)csc1NC(=O)C1CCCCC1	24%
CCN(CC)c1ccc(N=Cc2ccccc2[N+](=O)[O-])cc1	64.4% (active)
COC(=O)C1=C(C)NC(C)=C(C(=O)OC)C1c1ccccc1[N+](=O)[O-]	79.4% (active)
O=c1[nH]c2ccccc2c2ccccc12	3.6%
CCNc1sc(C(=O)c2cccs2)c(N)c1-c1nc2ccccc2s1	-5.3%
CCOc1ccc(NCCC#N)cc1	2.3%
COc1cc(/C=N/NC(=O)C(Cc2c[nH]c3ccccc23)NC(=O)OCC(C)C)cc([N+](=O)[O-])c1OCc1ccccc1 (stereo not drawn)	53.6% (active)
Oc1c(C(c2ccccn2)N2CCC(Cc3ccccc3)CC2)cc(Cl)c2cccnc12 (stereo not drawn)	58.9% (active)
Cc1ccc(N=Cc2c(O)[nH]c3ccccc23)c([N+](=O)[O-])c1	-4.1%
O=C(C1CCCO1)N(c1ccc(F)cc1)C1C=CS(=O)(=O)C1 (stereo not drawn)	52.9% (active)

SMILES	inhibition
NC(=S)Nc1ccc2c(c1)OCO2	1.7%
COC1=C(Nc2ccccc2)C(=O)c2ccccc2C1=O	4.1%
COc1ccc(-c2nnn(CC(=O)N(Cc3ccccc3Cl)C(C(=O)NCC3CCCO3)c3ccco3)n2)cc1OC (stereo not drawn)	23.8%
Cc1c(C(=O)NCC2CCCO2)oc2ccc(S(=O)(=O)N3CCCCC3)cc12 (stereo not drawn)	-6.8%
OCc1ccnc2c(O)cccc12	59.6% (active)
CCOc1cc(CNc2ccc(N3CCOCC3)cc2)cc(Br)c1OCC	14.8%
CSc1sc(C)cc1C1C(C#N)=C(N)N(c2cccnc2)C2=C1C(=O)CC(C)(C)C2 (stereo not drawn)	13.9%
O=C(NCc1ccc(/C=c2\sc3n(c2=O)CCN=3)o1)C(=O)Nc1ccccc1	50.9% (active)
CNCc1ccccc1Sc1cccc(O)c1	-1.7%
CO[C@H]1C=CO[C@@]2(C)Oc3c(C)c(O)c4c(O)c(c5c(nc6cc(C)ccn65)c4c3C2=O)NC(=O)C(C)=CC=C[C@H](C)[C@H](O)[C@@H](C)[C@@H](O)[C@@H](C)[C@H](OC(C)=O)[C@@H]1C	32.2%
CCCCn1c(NS(=O)(=O)c2ccccc2)c(S(=O)(=O)c2ccc(C)cc2)c2nc3ccccc3nc21	57.6% (active)
COC(=O)c1ccc2c(c1)NC(=O)CS2	-9.2%
COc1ccc(NC(C)=O)cc1NC(C)c1nc2sc(C)c(C)c2c(=O)[nH]1 (stereo not drawn)	66.6% (active)
Cc1cccc(NC(=O)C2(c3ccccc3)CCOCC2)c1	-5.7%
COc1cc(-c2nc3ccccn3c2/N=C/c2cc(OC)c(O)cc2Cl)ccc1O	41.9%
O=[N+]([O-])c1cccc(S(=O)(=O)c2cccc([N+](=O)[O-])c2)c1	-1.5%
COC1(NS(=O)(=O)c2ccc(Br)cc2)C(C)=CC(=O)C=C1C	55.3% (active)
Cc1ccc(N=Cc2sc(O)c3ccccc23)c(C)c1	2.2%
CN(C)c1ccc(C(=S)N2CCN(C(=S)Nc3ccc(Cl)cc3)CC2)cc1	-7.1%
O=C(Nc1ccc(N=Nc2ccccc2)c(NC(=O)C2CCCO2)c1)C1CCCO1 (stereo not drawn)	9%
COc1ccc(NC(=O)c2sccc2C)cn1	12.5%
O=C(COC(=O)c1ccccc1)Nc1cc(Cl)ccc1Oc1ccccc1	0.2%
S=C(NCCc1ccccc1)Nc1cccc2cnccc12	57.3% (active)
